From PubChem BioAssay
PostGolgi ctrl: growth inhibition of yeast control strain, primary screen, counter-screen for post-Golgi transport modulator project; inhibition, % at 10 µM; efflux-deficient yeast background strain, growth absorbance A615, 16 h; 5% of 98,000 active; AID 738, 2007
PostGolgi yeast: phenotypic screen on post-Golgi transport, primary screen | post-Golgi transport phenotypic cell assay | inhibition, % at 10 µM | 0.9% of 98,000 active | AID 739, 2007;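 also: yeast cells grown in 1536-well plates; yeast grown about 18 h at 30C before absorbance read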
sEH activator: soluble epoxide hydrolase activators, primary screen, biochemical, human sEH | Bifunctional epoxide hydrolase 2 (Homo sapiens), P34913 | purified human sEH enzymatic activity, activator screen | activation, % at 2 µM | 0.04% of 91,000 active | AID 717, 2007; in the data active = activation above about 37%
Target sequence (P34913 whole entry, looked up): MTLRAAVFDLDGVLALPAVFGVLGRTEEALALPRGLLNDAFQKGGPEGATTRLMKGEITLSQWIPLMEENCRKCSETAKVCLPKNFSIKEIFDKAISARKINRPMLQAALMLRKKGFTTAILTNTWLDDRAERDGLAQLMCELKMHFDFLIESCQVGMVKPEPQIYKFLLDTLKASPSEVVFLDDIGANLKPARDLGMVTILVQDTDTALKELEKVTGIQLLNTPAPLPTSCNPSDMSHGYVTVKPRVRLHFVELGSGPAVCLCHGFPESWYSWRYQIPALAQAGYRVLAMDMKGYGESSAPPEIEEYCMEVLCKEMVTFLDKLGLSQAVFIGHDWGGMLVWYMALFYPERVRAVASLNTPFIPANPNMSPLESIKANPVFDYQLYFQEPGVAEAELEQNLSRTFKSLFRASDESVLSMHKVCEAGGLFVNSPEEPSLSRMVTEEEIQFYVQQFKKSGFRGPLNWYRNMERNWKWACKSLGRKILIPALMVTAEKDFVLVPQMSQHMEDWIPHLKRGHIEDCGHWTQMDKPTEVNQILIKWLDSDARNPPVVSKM
sEH inhibitor: soluble epoxide hydrolase inhibitors, primary screen, biochemical, human sEH | AID 707, 2007 | recombinant human sEH enzymatic activity assay | Bifunctional epoxide hydrolase 2 (Homo sapiens), P34913 | 0.34% of 91,000 active | inhibition, % at 2 µM; in the data active = inhibition above about 80%
Cav32 inh: Cav3.2 calcium influx blockers – cell-based, Fluo-4 calcium fluorescence, FDSS, MLSMR library, primary screen; Voltage-dependent T-type calcium channel subunit alpha-1H (Homo sapiens), O95180; Cav3.2-expressing cells; stronger effect = lower value; B-score at 10 µM; 4% of 100,000 active;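 active = single-dose well whose peak fluorescence ratio is a statistical outlier from its plate by either plate-standardised score or position-corrected B-score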
A number is an active result; i = inactive; nt = no result given. Shown are actives, neighbours in structure and some others; about 7.8% of the full set was active somewhere. Rule as the data show it, unless noted: active = inhibition above about 30%; inactive = the rest.

SMILES | PostGolgi ctrl | PostGolgi yeast | sEH activator | sEH inhibitor | Cav32 inh
CC(C)OC(=O)CSc1nnc(-c2ccc(Cl)cc2)n1N | i | 35 | i | i | i
CCn1c(SCC(=O)N2CCCc3ccccc32)nc2ccccc2c1=O | 40 | i | i | i | -6.9
Cc1cccc2cc(C#N)c(NCCCn3ccnc3)nc12 | i | 40 | i | i | i
Cc1cccn2c(=O)c3cc(C(=O)NCCCN4CCCC4=O)n(C)c3nc12 | i | i | i | i | i
CC1CN(S(=O)(=O)c2ccc(C(=O)Nc3nnc(-c4ccc5c(c4)CCCC5)o3)cc2)CC(C)O1 (centres undefined) | i | i | i | i | -8.4
O=C(c1sc2ccccc2c1Cl)N(Cc1ccccc1Cl)C1CCS(=O)(=O)C1 (centres undefined) | 30.9 | i | i | i | i
O=S1(=O)C=C(SCc2ccc(Cl)c(Cl)c2)Nc2ccccc21 | i | i | i | i | i
c1ccc(Oc2cccc(OCCCn3cncn3)c2)cc1 | i | i | i | i | i
COc1ccc(-c2cc3ccccc3n2CC(O)Cn2nc(C)cc2C)cc1 (centres undefined) | i | i | nt | nt | -6.4
O=[N+]([O-])c1ccc(-c2cnc(SCc3ccccc3Cl)[nH]2)cc1 | 42 | i | i | i | i
O=C(Nc1ccccc1C(=O)Nc1ccc2c(c1)OCO2)c1cccs1 | i | i | i | i | i
Cc1cccc(C(=O)NNC2=C(C(=O)C(F)(F)F)CCC2)c1O | i | i | i | i | -8
OC1CCCN(c2c3c(nc4cc(-c5cccc(Cl)c5)nn24)CCC3)C1 (centres undefined) | 96 | i | i | i | i
Cc1cc(N)n2ncc(-c3ccccc3)c2n1 | i | i | i | i | i
COC(=O)C1=C(C)NC(=O)NC1c1cccc(OC)c1OCc1ccccc1 (centres undefined) | i | i | i | i | nt
COc1ccc(C(CC(=O)N2CCN(c3ccccc3)CC2)c2c(OC)cc(OC)c3ccc(=O)oc23)cc1 (centres undefined) | nt | nt | nt | nt | i
CC(=O)N(C(C)=O)C1=C(C#N)C2(CCCCC2)Cc2ccccc21 | i | i | i | i | -6.31
CCCCN1C(=S)NC[C@@H]1Cc1ccc(O)cc1 | nt | nt | nt | nt | i
C#CCOCCOCCOCCNc1nc(N2CCN(C(=O)[C@H](CCCCN)n3cc([C@@H](N)C(C)CC)nn3)CC2)nc(N2CCN(C(=O)[C@H](CCCCN)n3cc([C@@H](N)CC(C)C)nn3)CC2)n1 (some centres undefined) | nt | nt | nt | nt | i
CCCCCCCCCCCC(=O)NC(C(=O)OCC)C(O)c1cccc([N+](=O)[O-])c1 (centres undefined) | i | i | i | i | i
O=c1cc(-c2ccccc2)[nH]n1-c1ccc([N+](=O)[O-])cc1 | i | i | i | i | -4
CCOC(=O)c1c(C)oc2ccc(OCC(N)=O)cc12 | i | i | i | i | i
O=C(NCc1ccccn1)Nc1cccc(NC(=O)NCc2ccccn2)c1 | i | i | nt | nt | i
COC(=O)C1CSC(C(=O)OC)N1C(=O)CN1CC(C)OC(C)C1 (centres undefined) | i | i | i | i | i
O=C(c1ccccc1)N1CCCCC(S(=O)(=O)c2ccc3ccccc3c2)C1=O (centres undefined) | i | i | i | i | i
SMILES | PostGolgi ctrl | PostGolgi yeast | sEH activator | sEH inhibitor | Cav32 inh
C=CCc1cc(OC)ccc1OCC(O)CN1CCN(c2ccc(OC)cc2)CC1 (centres undefined) | 45 | i | i | i | i
CCCCn1c(-c2cccs2)nc2nc3ccccc3nc21 | 31.1 | i | i | i | i
CCOC(=O)Cc1csc(NC(=O)COc2ccc3ccccc3c2)n1 | i | i | i | i | -10
O=C(Nc1ccc2c(c1)OCO2)c1c(F)cccc1F | i | i | i | i | -3.3
CCc1nccn1S(=O)(=O)c1ccc(OC)c(C)c1C | i | i | i | i | -3.8
O=C(NCCc1c[nH]c2ccccc12)c1cc2sccc2n1Cc1ccccc1 | i | i | i | i | -5
COC(=O)c1cc2n(n1)CCN(Cc1ccc(F)cc1)C2=O | i | i | i | i | i
NC(=O)C1CCN(C(=O)c2ccc(CS(=O)(=O)c3c(Cl)cccc3Cl)o2)CC1 | i | i | i | i | i
CCCS(=O)(=O)N1CCCC(c2nc(-c3cccc(OC)c3)no2)C1 (centres undefined) | i | i | i | i | -4
CCCCN1C(=O)NC2NC(=O)NC21 (centres undefined) | nt | nt | i | i | i
CN1CCN(C(=O)c2cc(Cl)ccc2Cl)CC1 | 31 | i | i | i | i
Cc1ccnc(SCC(=O)Nc2c(C)n(C)n(-c3ccccc3)c2=O)n1 | i | i | i | i | i
Cc1ccc(Cn2cc(SCC(=O)Nc3nccs3)c3ccccc32)cc1 | i | i | i | i | -6
CCCc1[nH]c(=O)c(C#N)c2c1CCCC2 | i | i | i | i | i
COc1cc(CN2C(=O)C(NC(=O)c3ccco3)(C(F)(F)F)C3=C2CC(C)(C)CC3=O)cc(OC)c1 (centres undefined) | i | i | i | i | i
O=C(NCc1cccnc1)c1cccc(NC(=O)c2ccco2)c1 | i | i | i | i | i
COC(=O)c1ccc(C)c(NS(=O)(=O)c2ccc(C)c([N+](=O)[O-])c2)c1 | i | i | i | i | -5.46
O=C(NCCO)c1cccc(Nc2nc(-c3ccccc3)c3cc(Cl)ccc3n2)c1 | 49 | i | i | i | i
CCCNC(=O)c1ccccc1NC(=O)c1ccccc1N(C)S(C)(=O)=O | nt | nt | i | i | i
Cc1ccccc1OCc1nc2ccccc2c(=O)n1N | i | i | i | i | i
O=C(CSc1n[nH]c(-c2ccc(Cl)cc2Cl)n1)Nc1ccccn1 | 33 | i | i | i | nt
CCc1ccc(NS(=O)(=O)c2cccs2)cc1 | i | i | i | i | i
Cc1cccc(-c2cc3nc4c(c(NCc5ccco5)n3n2)CCCC4)c1 | 42 | i | i | i | i
COC(=O)c1ccc(COC(=O)CCc2nc(-c3ccccc3)c(-c3ccccc3)o2)cc1 | i | i | i | i | -5.2
CCOc1cc(CNC(C)(C)CO)cc(Br)c1OCc1ccc(Cl)cc1Cl | 90.7 | i | i | i | i
SMILES | PostGolgi ctrl | PostGolgi yeast | sEH activator | sEH inhibitor | Cav32 inh
CN(C1=C(N2CCCCC2)C(=O)c2ccccc2C1=O)c1ccccc1 | 33 | i | i | i | i
COc1ccc(C(=O)NCCCc2nc3ccccc3n2Cc2ccccc2C)cc1OC | nt | nt | nt | nt | i
CCN(CC)C(=O)CSC1=Nc2ccccc2C2=NC(Cc3c[nH]c4ccccc34)C(=O)N12 (centres undefined) | 34 | i | i | i | i
O=C(NC1CCCC1)C1CCCN1C(=O)Nc1ccccc1 (centres undefined) | i | i | i | i | i
O=C(OCCNC(=O)c1ccc2ccccc2n1)c1ccc(F)cc1 | i | i | i | i | i
COc1ccc(CN(Cc2nc3ccccc3c(=O)[nH]2)C(=O)NC2CCCCC2)cc1 | i | i | i | i | i
CCN1CCN(C(c2cccs2)C(C)NS(=O)(=O)c2ccccc2)CC1 (centres undefined) | nt | nt | nt | nt | i
O=C(CN1CCCN(Cc2ccc(F)cc2Cl)C1=O)NC1CCCCCC1 | i | i | i | i | i
CCCCNC(=O)Cn1c(=O)oc2cc(S(=O)(=O)N3CC(C)CC(C)C3)ccc21 (centres undefined) | i | i | i | i | i
